# Calls of active or inactive are those of the source.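 Rule for the calls: active = cell survival after UV exposure 2 SD above solvent-only control wells at 10 µM, confirmed on one or two repeats; inactive = the rest.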
# Test: cell survival after pyrene fatty acid photosensitization – ZR-82 cells, Analyticon library, screen 2, phospholipid biosynthesis inhibitor project, primary screen (AID 1347383);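 note: survival reflects blocked phospholipid synthesis cutting uptake of the phototoxic fatty acid; compound and fatty acid exposure 3 h then viability read next day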
# Settings: ZR-82 CHO cells, pyrene-fatty acid UV killing, CellTiter Blue, at 10 µM; peroxisome-deficient CHO-K1 variant, with DGAT-1, DGAT-2 and ACAT inhibitors unless noted
row,SMILES,outcome
1,CO[C@H]1[C@H](O)[C@H](O[C@H]2CC[C@]3(C=O)C4CC[C@]5(C)[C@H](C6=CC(=O)OC6)CC[C@]5(O)C4CC[C@@H]3C2)O[C@@H](C)[C@@H]1O (some centres not stated),inactive
2,COc1ccc(C23C=C4C5CC6(O)CC7N(CCC57c5ccc(OC)c(OC)c5)C4(CC2NCC3)O6)cc1OC (configuration not stated),inactive
3,C[C@@]1(CO)[C@H](O)CC[C@@]2(C)[C@H]1CC[C@H]1C[C@@H]3C[C@@]12CC[C@]3(O)CO,inactive [setting not given]
4,CN1Cc2c(ccc3c2OCO3)[C@@H]2[C@H]1c1cc3c(cc1C[C@@H]2O)OCO3,inactive
5,CC[C@H]1CN2CC[C@H]1C[C@@H]2[C@@H](O)c1ccnc2ccc(OC)cc12,inactive
6,COc1ccc(C23CCC(=O)C=C2N(C)CC3)cc1OC (configuration not stated),inactive
7,CC#CC#Cc1ccc(C#CC(O)COC(C)=O)s1 (configuration not stated),inactive
8,CC(C)C(=O)O[C@H]1[C@@H]2[C@H](C)C(=O)O[C@@H]2C[C@@H](C)[C@@H]2C=CC(=O)[C@]21C,inactive
9,CCC1C2CC3C4N(C)c5ccccc5C45CC(C2C5O)N3C1O (configuration not stated),inactive [setting not given]
10,COc1cc(C2c3cc4c(c(O)c3CC3COC(=O)C32)OCO4)cc(OC)c1O (configuration not stated),inactive [setting not given]
11,CC[C@H]1CN2CC[C@H]1C[C@H]2[C@H](O)c1ccnc2ccc(OC)cc12,inactive
12,CC1(C)C=Cc2c(ccc3c4c([nH]c23)C(C)(C)C2CC35CCCN3C(=O)C2(C4)NC5=O)O1 (configuration not stated),inactive
13,CCC1CN2CCC3(C(=O)Nc4cccc(O)c43)C2CC1/C(=C/OC)C(=O)OC (configuration not stated),inactive
14,COc1ccc(/C=C/c2cc(O)cc(O)c2)cc1,inactive [setting not given]
15,C[C@]12CC[C@H](O[C@@H]3O[C@H](CO)[C@@H](O)[C@H](O)[C@H]3O)CC1CC[C@@H]1C2CC[C@]2(C)[C@@H](C3=CC(=O)OC3)CC[C@]12O (some centres not stated),inactive
16,COc1cc(C2c3cc4c(cc3C(O)C3COC(=O)C23)OCO4)cc(OC)c1O (configuration not stated),inactive
17,CO[C@H]1[C@H](O)[C@H](O[C@H]2CC[C@]3(C)C4CC[C@]5(C)[C@H](C6=CC(=O)OC6)CC[C@]5(O)C4CC[C@@H]3C2)O[C@@H](C)[C@@H]1O (some centres not stated),inactive
18,C[C@@]1(C(=O)O)CC[C@]2(C)CC[C@]3(C)C4=CC(=O)c5cc(O)c(O)cc5[C@]4(C)CC[C@@]3(C)[C@@H]2C1,inactive
19,CO[C@H]1C[C@H](O[C@H]2CC[C@]3(CO)[C@H]4CC[C@]5(C)[C@@H](C6=CC(=O)OC6)CC[C@]5(O)[C@@H]4CC[C@]3(O)C2)O[C@H](C)[C@H]1O,inactive
20,C[C@H]1O[C@@H](O[C@H]2CC[C@]3(C=O)C4CC[C@]5(C)[C@@H](C6=CC(=O)OC6)CC[C@]5(O)[C@@H]4CC[C@]3(O)C2)C[C@@H](O)[C@@H]1O (some centres not stated),inactive
21,COC1CC(O[C@H]2CC[C@]3(C)C4CC[C@]5(C)[C@@H](C6=CC(=O)OC6)CC[C@]5(O)[C@@H]4CC[C@]3(O)C2)OC(C)C1O (some centres not stated),inactive
22,CCC1CC2CN3CCc4c([nH]c5ccccc45)C(C(=O)OC)(C2)C13 (configuration not stated),inactive
23,C=CCc1cc(OC)c2c(c1)OCO2,inactive [setting not given]
24,C/C=C(\C)[C@H](O)[C@H](C)/C=C(C)/C=C/C/C(C)=C/Cc1[nH]c(OC)c(OC)c(=O)c1C,inactive
25,CC1(C)OC1COc1c2occc2cc2ccc(=O)oc12 (configuration not stated),inactive
26,C/C=C1/CN2C3CC1C(CO)C2Cc1c3[nH]c2ccccc12 (configuration not stated),inactive
27,COc1ccc([C@@]23CC[C@@H](O)C[C@@H]2N(C)CC3)cc1OC,inactive
